In ChEMBL document CHEMBL3988442, “University of Dundee, Small-Polar-MMV Screening Library” (2021):
About 13,000 (27%) of roughly 48,000 compounds showed an effect of 50% or more. Some of the results follow.

System: Wolbachia pipientis
Assay: Anti-Wolbachia Cell-Based Screen
Assay type: functional
Parameters: scale not given: in the data most compounds retested in dose-response had high values
Details: 5 µM

Row | SMILES | Percent Effect [%]
1 | Cc1nnc(CN2CCC3(CCC(=O)N([C@H]4CC[C@H](O)CC4)C3)CC2)o1 | 5.383
2 | Cc1nc(O)cc(C2CCN(C(=O)CN(C)c3ccccc3)CC2)n1 | -2.835
3 | CO[C@@H]1CC[C@H]2[C@H]1OCCN2C(=O)C1=CCCC1 | 4.441
4 | CCNC(=O)N1CC[C@H]2CC(=O)N(CC(N)=O)CC[C@H]2C1 | 1.469
5 | Cc1noc(C2CCCN(CC(=O)N3CCNC(=O)C3)C2)n1 (stereo not given) | 8.261
6 | Cc1nc(CN2C(=O)CC[C@@H]3[C@H]2CCN3C2CCOC2)cs1.O=C(O)C(F)(F)F (stereo not given in full) | 91.6
7 | CCN(C(c1cccnc1)c1ccc2c(c1)CCO2)S(C)(=O)=O (stereo not given) | 5.843
8 | CNC(=O)C1(c2cnccn2)CCCN1C(=O)c1ccccc1 (stereo not given) | 95.42
9 | CN(CCCc1nccn1C)c1nccc(N2CCC(O)C2)n1 (stereo not given) | 13.17
10 | Cc1cccc(CN2Cc3[nH]nc(COc4cccnc4)c3C2)n1.O=C(O)C(F)(F)F.O=C(O)C(F)(F)F.O=C(O)C(F)(F)F | 3.508
11 | CC(C)c1cc(C(=O)N2C[C@@H](C)[C@](O)(C3CC3)C2)[nH]n1 | 9.432
12 | COc1cccc(C(C)N2CCN(S(=O)(=O)c3ccccc3)CC2)c1 (stereo not given) | -3.731
13 | Cc1cc(C(=O)N2C[C@@H]3[C@@H](CN(C)CCCn4cccn4)[C@@H]3C2)c(C)o1 | 2.079
14 | Cc1noc(C)c1CCCNC(=O)C1CCN(C(=O)C2CC2)CC1 | 11.33
15 | c1ccn2cc(CN3CCCC(c4ccn[nH]4)C3)nc2c1 (stereo not given) | 9.447
16 | Cc1csc2c(=O)n(CCN3CCC(c4ccccc4)CC3)cnc12 | 21.54
17 | Cn1nnc2cc(C(=O)N3CCCC3Cc3ccccc3)ccc21 (stereo not given) | -4.659
18 | CC(C)N(CCNCc1ccc(C#N)cc1)C1CC1 | -21.35
19 | Cc1oc(C(=O)O)cc1S(=O)(=O)Nc1c(F)cccc1-n1cccn1 | -6.217
20 | Cc1nnc(C(C)NCC2(c3c(F)cccc3F)CCCC2)o1 (stereo not given) | 5.955
21 | COc1ccc(CCC(=O)N2CCNCC2C(=O)N2CCCC2)cc1 (stereo not given) | 99.9
22 | CCCc1nc(CNc2nc(C)nc3oc(C)nc23)cs1 | -12.23
23 | N#Cc1cccnc1NC1CCN(c2ccccc2OC(F)F)C1=O (stereo not given) | -11.66
24 | COc1cc(CC(=O)Nc2cccc(C(=O)N(C)C)n2)ccc1C | -9.433

Row | SMILES | Percent Effect [%]
25 | CCNc1nc(C)c(C(=O)N(C)Cc2nc(-c3ccncc3)no2)s1 | -39.74
26 | CC(C)c1ocnc1C(=O)Nc1cccc(Cn2ccccc2=O)c1 | 74.78
27 | CCN(Cc1nc2c(cnn2C)c(=O)[nH]1)c1cccc(Cl)c1 | -0.7695
28 | CCN1C(=O)CCCC12CCCN(C(=O)c1ccncc1F)C2.O=C(O)C(F)(F)F (stereo not given) | 112.1
29 | CC(C)N(C)S(=O)(=O)N1CCCC1CC(=O)c1cccs1 (stereo not given) | 9.795
30 | O=c1c(CN2CCCCC2)coc2ccc(Cl)cc12 | -1.352
31 | CC(=O)Nc1nc(C(=O)N2CCCCC2Cn2cccn2)cs1 (stereo not given) | 109.7
32 | CC(C)CN1CC[C@@H]2[C@H](CC1)N(S(C)(=O)=O)CCS2(=O)=O.O=C(O)C(F)(F)F | 96.88
33 | Cc1ccsc1C(=O)N1CCC(Nc2cccnc2)CC1 | 82.28
34 | COc1cccc(CN(C)Cc2nc3cc(C)ccc3[nH]2)c1O | 1.617
35 | CCC[C@@H]1CN(Cc2cc3c(cc2OC)OCO3)C[C@H]1C(=O)O | 5.15
36 | Cc1ccc(NC2CCN(C(=O)CCCc3cccs3)CC2)nn1 | 117.7
37 | CN1CCC(N2CCCC(C(=O)N3Cc4ccccc4C3)C2)CC1 (stereo not given) | 88.48
38 | COc1ccc(CNC(=O)NC2CCN(CC3CCCC3)CC2)cn1 | 15.19
39 | Cc1ccccc1N1CCN(C(=O)Cc2ccc3c(c2)OCO3)CC1=O | -22.32
40 | CCCN1CCN(S(=O)(=O)c2ccccc2OC)[C@H]2CS(=O)(=O)C[C@H]21 | -12.25
41 | CC(C)OC[C@H]1CCC[C@]12CN(S(=O)(=O)C1CC1)CCO2 | -22.82
42 | Cc1nn(C)c(N2CCOCC2)c1CNC(c1cccs1)C(C)C (stereo not given) | 11.33
43 | Cc1ccccc1CS(=O)(=O)c1nnc(N2CCOCC2)s1 | -8.396
44 | CC(C)N1CCc2onc(Cn3cccn3)c2C1 | -7.292
45 | OCCN1CCN(Cc2coc(-c3cccc(F)c3)n2)CC1 | 105.3
46 | O=C(C1CCCN(Cc2ccccc2)C1)N1CCc2sccc2C1 (stereo not given) | 14.78
47 | NC(=O)c1cc(C2CCCN(CCCOc3ccccc3)C2)n[nH]1 (stereo not given) | -3.314
48 | Cc1ncsc1C(=O)NC1CCN(CCC(N)=O)CC1 | -6.823

Row | SMILES | Percent Effect [%]
49 | O=C(C1CCOCC1)N1CCC2(CCC(C(=O)N3CCCC3)O2)CC1 (stereo not given) | -2.84
50 | COc1ccccc1OC1CN(C(=O)c2c(C)nc3ccc(C)cn23)C1 | -16.35
51 | c1coc(CN2Cc3nccn3CC(Cn3cncn3)C2)c1 (stereo not given) | 1.02
52 | COc1cc(N2C[C@@H]3COC[C@]3(COc3ccccn3)C2)ncn1.O=C(O)C(F)(F)F.O=C(O)C(F)(F)F | 106
53 | COc1cccc(CNC[C@H]2COCc3nc4cccnc4n32)n1 | -3.627
54 | COc1c(C2CCCN2C(=O)c2nccnc2N)c(C)nn1C (stereo not given) | 108.6
55 | CC1(C(=O)Nc2ccc(F)c(-n3cccc3)c2)CCOCC1 | -9.431
56 | CNC(=O)CCNC(=O)c1cccc(Cn2nc(C)cc2C)c1 | -10.69
57 | CN(C)CCNC(=O)Cc1cccc(I)c1 | 13.6
58 | CCCc1cc(N2CCC(NCC3(O)CCCCC3)CC2)nc(C)n1 | -11.13
59 | CCOc1ccc(Cl)cc1CCNC(=O)N1CCCC(CO)C1 (stereo not given) | 2.242
60 | CC(C)CS(=O)(=O)N1C[C@H]2C[C@H](C(=O)N(C)C)[C@@H](C1)O2 | 117.8
61 | CCCN1CCC(NN2CCN(C)CC2)CC1 | 6.891
62 | CN(C)CC1(O)CCCN(C(=O)c2ccccc2-n2cncn2)C1 (stereo not given) | -6.613
63 | CN(C)CC(=O)N1CCOCC2(C1)CN(c1ccccc1)C(=O)CO2 (stereo not given) | -12.92
64 | CC(C)N1CCCCC1CCn1cnc2cc(C(F)(F)F)ccc2c1=O (stereo not given) | 86.9
65 | O=C(O)c1ccc(OC2CCOCC2)cc1 | 3.994
66 | O=C(O)CC(O)(CC(=O)O)C(=O)O.c1ccc(CC2CCN(Cc3ccnc(-c4cccnc4)n3)CC2)cc1 | 2.968
67 | CC(Cn1cccn1)NC(=O)NCCCN1CCCCCC1=O (stereo not given) | -6.235
68 | CCn1c(CN(C)C(=O)c2ccc(OC)nc2)nc2ccccc21 | -6.401
69 | Cc1nc(C)n(CC2CCCN2Cc2ncc(-c3ccccc3)o2)n1 (stereo not given) | 119.8
70 | O=C(NCC1CCOC1)c1cc(-c2cccc(Cl)c2)[nH]n1 (stereo not given) | -2.907
71 | c1cc(-c2n[nH]cc2-c2ccnc(N3CCCC3)n2)ccn1 | 100.8
72 | CC(=O)N(Cc1ncc(C)o1)C1CCN(Cc2ccccc2C#N)C1 (stereo not given) | 110

Row | SMILES | Percent Effect [%]
73 | CN(Cc1ccccc1Cl)C(C(=O)O)c1ccc(F)c(CO)c1 (stereo not given) | -0.8463
74 | CCCNC(=O)c1ccc(NC(=O)NC(C)c2ccccn2)cc1 (stereo not given) | -5.222
75 | CC1CCC(NS(=O)(=O)CC(=O)NC(C2CC2)C2CC2)CC1 (stereo not given) | 99.55
76 | COc1ccc(C2(NCc3noc(C4CC4)n3)CCOCC2)cc1 | -5.013
77 | CSc1[nH]nc(NC(=O)c2cccs2)c1C#N | 125.8
78 | COc1cccc(C2CCCN2Cc2nc3c(cnn3C)c(=O)[nH]2)c1 (stereo not given) | -3.209
79 | COCc1nccc(C2CCCN(Cc3ccc(SC)cc3)C2)n1 (stereo not given) | -16.87
80 | CSCC[C@H](NC(=O)Cn1ccc2c(Cl)cccc21)C(=O)O | 2.833
81 | CC(=O)N1CCC(NC(=O)CN2CCCc3c(C)ccc(F)c32)CC1 | 97.89
82 | COc1cc2cc(C(=O)N[C@@H](C)C(=O)O)n(C)c2c(OC)c1OC | 6.023
83 | Cc1nc2c(c(NCC3Cc4ccccc4CN3C)n1)CCNCC2 (stereo not given) | -7.174
84 | O=C(NCCc1cccs1)[C@H]1CO[C@H]2CCN(C3CCC3)C[C@H]2C1.O=C(O)C(F)(F)F | 119.1
85 | CCc1nc(CN2CCN(C(=O)c3cc(C)no3)CC2)cs1 | 6.247
86 | O=C(NC[C@H]1OC[C@@H](NC(=O)c2ccccc2)[C@@H]1O)c1ccncc1 | -2.654
87 | Fc1cccc(-c2nnn3c2COC(CNCc2cccs2)C3)c1.O=C(O)C(F)(F)F (stereo not given) | 3.148
88 | COC(=O)c1sccc1S(=O)(=O)N1CCc2c(ncnc2N(C)C)C1 | -35.5
89 | CSCCC1c2nc[nH]c2CCN1Cc1[nH]c2ccc(F)cc2c1C (stereo not given) | 8.699
90 | Cc1nn(C)c(C)c1CN(C)C(C(=O)O)c1ccc(F)cc1F (stereo not given) | 99.54
91 | COc1ccc(S(=O)(=O)NC(=O)c2ccccc2F)cc1OC | -11
92 | CN1CCC(c2cccc(NCc3ccncc3)n2)CC1 | 80.62
93 | CN(C)C[C@H]1OC[C@@H]2CCN(S(=O)(=O)c3ccccc3)C[C@@H]21.O=C(O)C(F)(F)F | -5.753
94 | CC(NCc1ccccc1O)c1ccc(-n2ccnc2)cc1 (stereo not given) | 4.863
95 | COCCN1CCCn2cnc(CNC(=O)N(C)C)c2C1.O=C(O)C(F)(F)F.O=C(O)C(F)(F)F | -21.14
